Source: PubChem BioAssay (NCI)
About 83,000 compounds went through this panel and 20% of them were active in at least one assay; those are over-represented in the sample as a whole.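 Interpretation: 100, growth as untreated; towards 0, rising growth inhibition; 0, no net growth; 0 to -100, cell death. Compounds scoring below 10 were considered active.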 A number with no mark means an inactive call. Activity calls are given as the source filed them.

Legend:
Test in all cases: NCI-60 one-dose screen, 48 h (100 = growth as untreated, 0 = no growth, -100 = all killed)
[1] = test system: SR leukemia; settings: 10 µM unless noted
[2] = test system: RPMI-8226 leukemia; settings: 10 µM unless noted
[3] = test system: OVCAR-8 ovarian; settings: 10 µM unless noted
[4] = test system: OVCAR-5 ovarian; settings: 10 µM unless noted
[5] = test system: OVCAR-4 ovarian; settings: 10 µM
[6] = test system: SK-OV-3 ovarian; settings: 10 µM unless noted
[7] = test system: OVCAR-3 ovarian; settings: 10 µM unless noted
[8] = test system: HS 578T breast; settings: 10 µM unless noted
[9] = test system: NCI/ADR-RES ovarian; settings: 10 µM unless noted
[10] = test system: BT-549 breast; settings: 10 µM unless noted
[11] = test system: MDA-MB-435 melanoma; settings: 10 µM unless noted
[12] = test system: SW-620 colon; settings: 10 µM unless noted
[13] = test system: MCF7 breast; settings: 10 µM unless noted
[14] = test system: HCT-116 colon; settings: 10 µM unless noted
[15] = test system: HCC-2998 colon; settings: 10 µM unless noted
[16] = test system: KM12 colon; settings: 10 µM unless noted
[17] = test system: IGROV1 ovarian; settings: 10 µM unless noted
[18] = test system: T-47D breast; settings: 10 µM unless noted

SMILES | growth [1] | growth [2] | growth [3] | growth [4] | growth [5] | growth [6] | growth [7] | growth [8] | growth [9] | growth [10] | growth [11] | growth [12] | growth [13] | growth [14] | growth [15] | growth [16] | growth [17] | growth [18]
Ic1ccc2[nH]cc(SSc3c[nH]c4ccc(I)cc34)c2c1 | 13.8% | 3.93% (active) | 32.6% | 42.7% | 25.3% | -20.1% (active) | -9.35% (active) | 65.7% | 7.06% (active) | 31.5% | 24.3% | 39.4% | -29.4% (active) | 10.1% | 4.84% (active) | 6.3% (active) | – | –
COc1ccc(-c2cc(-c3ccccc3)nc(NCCNc3ccnc4cc(Cl)ccc34)n2)cc1 | -7.13% (active) | -34.4% (active) | -60.2% (active) | -96.6% (active) | -48.8% (active) | – | -82.6% (active) | -53.9% (active) | -71.9% (active) | -69.4% (active) | -68.8% (active) | -68.2% (active) | -75.7% (active) | -74.1% (active) | -81.1% (active) | -72.7% (active) | -74.1% (active) | -64.6% (active)
Cn1cc(-c2nnc(-c3cn(C)c4ncccc34)o2)c2ccccc21 | 19.1% | 31.3% | 49.8% | 55.5% | 36.5% | – | -12% (active) | 30.9% | 11.9% | 42.4% | -32.8% (active) | 26.7% | 20.2% | 23% | 65.7% | 22.1% | 28% | 12.2%
CCCCOC(=O)c1cccc([N+](=O)[O-])c1 | 132% | 90.2% | 100% | 97.9% | 113% | 109% | 114% | 114% | 107% | – | 103% | 103% | 115% | 113% | 98.5% | 108% | – | 110%
Nc1ccc(NC(=O)c2ccccc2)c2c1C(=O)c1ccccc1C2=O | 96.8% | 102% | 96.9% | 117% | 103% | 112% | 96.5% | – | 99.6% | – | 98.2% | 98.3% | – | 101% | – | 96% | – | 107%
COc1cc(NN=C(c2ccc(O)cc2)c2ccc(O)cc2)c([N+](=O)[O-])cc1[N+](=O)[O-] | 50.6% | 81.5% | -31.7% (active) | 24.1% | 88.9% | 5.8% (active) | 60.9% | – | 8.39% (active) | 111% | 95.6% | 98.9% | 1.9% (active) | 1.31% (active) | 2.63% (active) | 73.2% | – | -10.1% (active)
C1=C[C@H]2O[C@@H]1c1ccc3[nH]ccc3c12 | 84.6% | 93.8% | 104% | 105% | 115% | 98.7% | 110% | 119% | 63.7% | 108% | 0.425% (active) | 73.4% | 96.1% | 97.9% | 86.7% | 79.5% | – | 110%
Cc1cccc(C[C@H](NC(=O)Nc2ccc(Cl)cc2F)C(=O)N[C@@H]2C(=O)N3C[C@H](O)C[C@H]3C(=O)N3CCCC[C@H]3C(=O)N[C@@H](C)C(=O)N3C[C@H](C)C[C@H]3C(=O)O[C@H]2C)c1 | 11% | 6.39% (active) | 13.5% | 6.86% (active) | 7.83% (active) | – | -26.4% (active) | 10.9% | 89.9% | -9.79% (active) | -5.25% (active) | 20.7% | 6.39% (active) | -31.6% (active) | -49% (active) | -31.4% (active) | 9.47% (active) | 5.41% (active)
CCN(CC)CCS(=O)(=O)CCNc1ccnc2cc(Cl)ccc12 | 6.28% (active) | -4.96% (active) | 14.5% | 18.6% | 24.7% | 22.5% | -14.9% (active) | – | -14.2% (active) | -0.495% (active) | 3.99% (active) | 7.17% (active) | 26.9% | 6.59% (active) | -13.5% (active) | -24.5% (active) | – | –
C#C[C@]1(O)CC[C@H]2[C@@H]3CC=C4c5nc(Nc6ncccn6)sc5CC[C@]4(C)[C@H]3CC[C@@]21C | 17.8% | -12.3% (active) | 77% | 86% | 67.9% | – | 65.3% | 1.8% (active) | 75.4% | 19.5% | 50.5% | 60.4% | 59.7% | 22.3% | 88.3% | 48.5% | 70.8% | 40%
CCCCCC1CCCCN1C(=O)OCCCC (configuration not stated) | 108% | 73.2% | 106% | 101% | 103% | 105% | 104% | 122% | 91.8% | – | – | 111% | 96.7% | 109% | – | 104% | – | 99.1%
CC[C@@](C)(NC(=O)[C@H](C)NC(=O)CCNC(=O)C(C)(C)NC(=O)[C@H](C)NC(=O)[C@@H]1CCCN1C(=O)[C@@](C)(CC)NC(=O)[C@H](Cc1ccccc1)NC(=O)C1CCCN1C(=O)C(C)(C)NC(=O)C1CCCN1C(=O)C(C)(C)NC(C)=O)C(=O)NCCC(=O)N[C@@H](CC(C)C)C(=O)NC(C)(C)C(=O)NCCC(=O)N[C@@H](CC(C)C)C(=O)NC(C)(C)C(=O)NC(C)(C)C(=O)N[C@@H](CC(C)C)C(=O)NCCC(=O)NCO (some centres not stated) | -50.9% (active) | -55.5% (active) | -82% (active) | -87.6% (active) | -96.5% (active) | – | -100% (active) | -60.6% (active) | -93.3% (active) | -97.3% (active) | -89.2% (active) | -79.2% (active) | -84.9% (active) | -94.6% (active) | -96.1% (active) | -94.8% (active) | -71.9% (active) | -66.9% (active)
C[N+](C)(C)c1ncnc2[n-]cnc12 | 107% | 126% | 93.7% | 76.4% | 105% | 98.7% | 92.4% | 95.6% | 41.5% | – | 104% | 96.1% | 89.8% | 105% | – | 93.6% | – | 84%
c1ccc(-c2nc(N3CCCNCC3)c3nc(-c4ccccc4)oc3n2)cc1 | 0.248% (active) | -15.7% (active) | 59.5% | 87.9% | 76.3% | – | -69.8% (active) | 83.6% | -11.8% (active) | 95.3% | -85.7% (active) | -77.1% (active) | -66.7% (active) | -74.8% (active) | -88.7% (active) | -74.7% (active) | -56% (active) | 46.9%
C#C[C@]1(O)CC[C@H]2[C@@H]3CC=C4c5nc(N)sc5CC[C@]4(C)[C@H]3CC[C@@]21C | 23.6% | -7.97% (active) | 85.3% | 88.5% | 63.4% | – | 47.2% | 6.1% (active) | 62.1% | 0.196% (active) | 15.5% | 74.6% | 75.2% | 33.8% | 80.8% | 44.7% | 71.8% | 58.2%
COc1ccc(C2=C(c3cn(C)c4ccccc34)C(=O)OC2)cc1OC | 29.1% | 40% | 47.8% | 64.9% | 39.8% | – | -8.6% (active) | 22.5% | 22.7% | 45.9% | -8.21% (active) | 19.7% | 18.8% | 29.3% | 65.9% | 26.4% | 43.4% | 23.8%
COc1ccc(C2CC(c3ccc4ccccc4c3)=NN2c2nc(O)c(C3=c4cc(OC)ccc4=NC3=O)s2)cc1 (configuration not stated) | -30.5% (active) | 1.78% (active) | -34.6% (active) | 0.651% (active) | -45.8% (active) | – | -55.5% (active) | -7.14% (active) | 57% | -19.8% (active) | -59.5% (active) | -42% (active) | -29.4% (active) | -64.5% (active) | -70.4% (active) | -70.3% (active) | -18.5% (active) | -72.7% (active)
C[C@@H]1C[C@H]2C(=O)O[C@@H](C)[C@H](NC(=O)[C@H](Cc3cc(F)cc(F)c3)NC(=O)Nc3ccc(C4CC4)cc3F)C(=O)N3CCC[C@H]3C(=O)N3CCCC[C@H]3C(=O)N[C@@H](C)C(=O)N2C1 | 27.8% | 14% | 11% | -2.59% (active) | 7.8% (active) | – | 5.07% (active) | 18.1% | 14.9% | -1.76% (active) | 3.38% (active) | 27.7% | 12.7% | -4.75% (active) | -10.3% (active) | 15.6% | 28.5% | 5.43% (active)
